Measured values: PubChem BioAssay (NCI)
The panel holds about 83,000 compounds, 20% with a hit somewhere; the sample as a whole holds those more often.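 Note: values are percent growth. 100 is the growth of untreated cells, values between 100 and 0 indicate rising inhibition; between -100 and 0 indicates cell death.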 Unmarked numbers belong to inactive results. Active and inactive are the calls of the source. The calls were made as follows: active = growth percent below 10; inactive = the rest.

Assays:
Assay in all cases: NCI-60 one-dose screen, 48 h (100 = growth as untreated, 0 = no growth, -100 = all killed)
[1] = tested on: EKVX NSCLC; settings: 10 µM unless noted
[2] = tested on: SN12C renal; settings: 10 µM unless noted
[3] = tested on: TK-10 renal; settings: 10 µM unless noted
[4] = tested on: ACHN renal; settings: 10 µM unless noted
[5] = tested on: CAKI-1 renal; settings: 10 µM unless noted
[6] = tested on: A498 renal; settings: 10 µM
[7] = tested on: HL-60(TB) leukemia; settings: 10 µM unless noted
[8] = tested on: CCRF-CEM leukemia; settings: 10 µM unless noted
[9] = tested on: MOLT-4 leukemia; settings: 10 µM unless noted
[10] = tested on: SR leukemia; settings: 10 µM unless noted
[11] = tested on: RPMI-8226 leukemia; settings: 10 µM unless noted
[12] = tested on: OVCAR-8 ovarian; settings: 10 µM unless noted
[13] = tested on: OVCAR-5 ovarian; settings: 10 µM unless noted
[14] = tested on: OVCAR-4 ovarian; settings: 10 µM unless noted
[15] = tested on: SK-OV-3 ovarian; settings: 10 µM unless noted
[16] = tested on: IGROV1 ovarian; settings: 10 µM unless noted
[17] = tested on: OVCAR-3 ovarian; settings: 10 µM unless noted
[18] = tested on: SK-MEL-2 melanoma; settings: 10 µM unless noted
[19] = tested on: UO-31 renal; settings: 10 µM unless noted
[20] = tested on: HS 578T breast; settings: 10 µM unless noted

Row | SMILES | growth [1] | growth [2] | growth [3] | growth [4] | growth [5] | growth [6] | growth [7] | growth [8] | growth [9] | growth [10] | growth [11] | growth [12] | growth [13] | growth [14] | growth [15] | growth [16] | growth [17] | growth [18] [%] | growth [19] [%] | growth [20] [%]
1 | COC(=O)[C@@]1(O)C[C@H]2O[C@]1(C)n1c3ccccc3c3c4c(c5c6ccccc6n2c5c31)C(=O)NC4 | -30.9% (active) | -47.2% (active) | -86.3% (active) | -27.3% (active) | -97.5% (active) | -96.6% (active) | -44.5% (active) | 0.604% (active) | -31% (active) | -18.3% (active) | -39.6% (active) | -43.6% (active) | -11.6% (active) | -51% (active) | -33.8% (active) | -30.4% (active) | -19.2% (active) | – | – | –
2 | COc1cc(/C=C\c2cc(OC)c(OC)c(OC)c2)cc(NS(=O)(=O)c2cccc(Cl)c2)c1OC | – | – | 63.3% | 16.4% | 11.4% | – | – | 9.72% (active) | 9.29% (active) | 10.6% | 18.1% | 18.2% | – | 37.4% | 16.9% | 26.3% | -36.3% (active) | 23.5 | 32.1 | 45.4
3 | NC(CCl)CCl | – | – | 111% | 104% | 99.3% | 111% | 123% | – | 105% | 108% | 99.3% | 100% | 107% | 102% | – | 110% | 100% | 124 | 93.3 | –
4 | CC(=O)C(c1c(O)c2ccccc2oc1=O)c1cc(=O)oc2c1ccc1ccccc12 (stereo unspecified) | 92.1% | 87.1% | 116% | 101% | – | 79.8% | 96.9% | 94.5% | 90.2% | 92.5% | 94% | 99.4% | 99.4% | 101% | 94.6% | 106% | 110% | – | 80.3 | 91.5
5 | CC1=C(O)[C@@](C)(CCCCC[C@H](C)CCCCc2ccc(O)cc2)OOC1=O | 95.4% | 88.5% | 129% | 97.5% | 80.6% | 119% | 84.4% | – | 86% | 50.1% | 85% | 93.4% | 103% | 100% | 106% | -11.1% (active) | 86.5% | – | 68.8 | 98.1
6 | Cc1ccc(C(=O)NCCCOc2ccc(N)cc2Cl)cc1S(=O)(=O)F | – | 105% | 97.1% | 105% | 92.5% | 82.4% | 98.8% | 88.7% | 79.7% | 87.9% | 85.6% | 101% | 102% | 97.5% | 82.1% | 95.5% | 98.8% | 78.7 | – | 98
